# Laboratory results reported in paper PMC9911399, “Two distinct binding modes provide the RNA-binding protein RbFox with extraordinary sequence specificity”.
# Changes are numbered by the printed parent chain; changes in the protein carry UniProt numbers. Whole data set: some 16,000 sequences, median “ka relative to ugcaugu” near 0.0091, cut for the highest 2% near 0.032. The sample holds the highest values, similar sequences and a random draw of the others, so the mix is not that of the screen.
# B1: UGUCCGA (DNA:RNA)
# RNA: GGGAGACCGGAAUUCAGAUUGUCCUGUCCGAUUAAAUCCCGUCGUAGCCACCA
# DNA 1: CAATCTGAATTCCGGTCTCCC
# DNA 2: TGGTGGCTACGACGGGATT
# B2: CCAGGCU (DNA:RNA)
# RNA: GGGAGACCGGAAUUCAGAUUGUCCCCAGGCUUUAAAUCCCGUCGUAGCCACCA
# DNA 1: CAATCTGAATTCCGGTCTCCC
# DNA 2: TGGTGGCTACGACGGGATT
# B3: UAGUUGG (DNA:RNA)
# RNA: B1 RNA with G26A, U27G, C28U, C29U, A31G
# DNA 1: CAATCTGAATTCCGGTCTCCC
# DNA 2: TGGTGGCTACGACGGGATT
# B4: CCAAUAG (DNA:RNA)
# RNA: B2 RNA with G28A, G29U, C30A, U31G
# DNA 1: CAATCTGAATTCCGGTCTCCC
# DNA 2: TGGTGGCTACGACGGGATT
# B5: UCAAGAG (DNA:RNA)
# RNA: B2 RNA with C25U, G28A, C30A, U31G
# DNA 1: CAATCTGAATTCCGGTCTCCC
# DNA 2: TGGTGGCTACGACGGGATT
# B6: GUUUUAG (DNA:RNA)
# RNA: B1 RNA with U25G, G26U, C28U, C29U, G30A, A31G
# DNA 1: CAATCTGAATTCCGGTCTCCC
# DNA 2: TGGTGGCTACGACGGGATT
# B7: GCGGAGC (DNA:RNA)
# RNA: B2 RNA with C25G, A27G, G29A, C30G, U31C
# DNA 1: CAATCTGAATTCCGGTCTCCC
# DNA 2: TGGTGGCTACGACGGGATT
# B8: CCUUACC (DNA:RNA)
# RNA: B2 RNA with A27U, G28U, G29A, U31C
# DNA 1: CAATCTGAATTCCGGTCTCCC
# DNA 2: TGGTGGCTACGACGGGATT
# B9: CCGUAGA (DNA:RNA)
# RNA: B2 RNA with A27G, G28U, G29A, C30G, U31A
# DNA 1: CAATCTGAATTCCGGTCTCCC
# DNA 2: TGGTGGCTACGACGGGATT
# B10: UGUAGCC (DNA:RNA)
# RNA: B1 RNA with C28A, C29G, G30C, A31C
# DNA 1: CAATCTGAATTCCGGTCTCCC
# DNA 2: TGGTGGCTACGACGGGATT
# B11: UGUUGCC (DNA:RNA)
# RNA: B1 RNA with C28U, C29G, G30C, A31C
# DNA 1: CAATCTGAATTCCGGTCTCCC
# DNA 2: TGGTGGCTACGACGGGATT
# B12: UUGCCUG (DNA:RNA)
# RNA: B1 RNA with G26U, U27G, G30U, A31G
# DNA 1: CAATCTGAATTCCGGTCTCCC
# DNA 2: TGGTGGCTACGACGGGATT
# B13: UGUCCCG (DNA:RNA)
# RNA: B1 RNA with G30C, A31G
# DNA 1: CAATCTGAATTCCGGTCTCCC
# DNA 2: TGGTGGCTACGACGGGATT
# B14: UGGUUCG (DNA:RNA)
# RNA: B1 RNA with U27G, C28U, C29U, G30C, A31G
# DNA 1: CAATCTGAATTCCGGTCTCCC
# DNA 2: TGGTGGCTACGACGGGATT
# B15: UGGUGCC (DNA:RNA)
# RNA: B2 RNA with C25U, C26G, A27G, G28U, U31C
# DNA 1: CAATCTGAATTCCGGTCTCCC
# DNA 2: TGGTGGCTACGACGGGATT
# B16: GUCCUGG (DNA:RNA)
# RNA: B1 RNA with U25G, G26U, U27C, C29U, A31G
# DNA 1: CAATCTGAATTCCGGTCTCCC
# DNA 2: TGGTGGCTACGACGGGATT
# B17: UGUGCCG (DNA:RNA)
# RNA: B1 RNA with C28G, G30C, A31G
# DNA 1: CAATCTGAATTCCGGTCTCCC
# DNA 2: TGGTGGCTACGACGGGATT
# B18: UGCUGGU (DNA:RNA)
# RNA: B1 RNA with U27C, C28U, C29G, A31U
# DNA 1: CAATCTGAATTCCGGTCTCCC
# DNA 2: TGGTGGCTACGACGGGATT
# B19: UGCCUGG (DNA:RNA)
# RNA: B1 RNA with U27C, C29U, A31G
# DNA 1: CAATCTGAATTCCGGTCTCCC
# DNA 2: TGGTGGCTACGACGGGATT
# B20: GUGCCUG (DNA:RNA)
# RNA: B1 RNA with U25G, G26U, U27G, G30U, A31G
# DNA 1: CAATCTGAATTCCGGTCTCCC
# DNA 2: TGGTGGCTACGACGGGATT
# B21: UGGUUCC (DNA:RNA)
# RNA: B1 RNA with U27G, C28U, C29U, G30C, A31C
# DNA 1: CAATCTGAATTCCGGTCTCCC
# DNA 2: TGGTGGCTACGACGGGATT
# B22: GAGUCGU (DNA:RNA)
# RNA: B1 RNA with U25G, G26A, U27G, C28U, A31U
# DNA 1: CAATCTGAATTCCGGTCTCCC
# DNA 2: TGGTGGCTACGACGGGATT
# B23: AUGCAAU (DNA:RNA)
# RNA: B2 RNA with C25A, C26U, A27G, G28C, G29A, C30A
# DNA 1: CAATCTGAATTCCGGTCTCCC
# DNA 2: TGGTGGCTACGACGGGATT
# B24: AGAUGAG (DNA:RNA)
# RNA: B2 RNA with C25A, C26G, G28U, C30A, U31G
# DNA 1: CAATCTGAATTCCGGTCTCCC
# DNA 2: TGGTGGCTACGACGGGATT
# B25: ACGGGCC (DNA:RNA)
# RNA: B2 RNA with C25A, A27G, U31C
# DNA 1: CAATCTGAATTCCGGTCTCCC
# DNA 2: TGGTGGCTACGACGGGATT
# B26: UGCCUCC (DNA:RNA)
# RNA: B1 RNA with U27C, C29U, G30C, A31C
# DNA 1: CAATCTGAATTCCGGTCTCCC
# DNA 2: TGGTGGCTACGACGGGATT
# B27: UGCCUUG (DNA:RNA)
# RNA: B1 RNA with U27C, C29U, G30U, A31G
# DNA 1: CAATCTGAATTCCGGTCTCCC
# DNA 2: TGGTGGCTACGACGGGATT
# B28: UGCUGCC (DNA:RNA)
# RNA: B2 RNA with C25U, C26G, A27C, G28U, U31C
# DNA 1: CAATCTGAATTCCGGTCTCCC
# DNA 2: TGGTGGCTACGACGGGATT
# B29: UAGUAGG (DNA:RNA)
# RNA: B1 RNA with G26A, U27G, C28U, C29A, A31G
# DNA 1: CAATCTGAATTCCGGTCTCCC
# DNA 2: TGGTGGCTACGACGGGATT
# B30: GGUGUGU (DNA:RNA)
# RNA: B1 RNA with U25G, C28G, C29U, A31U
# DNA 1: CAATCTGAATTCCGGTCTCCC
# DNA 2: TGGTGGCTACGACGGGATT
# B31: GGGUGUU (DNA:RNA)
# RNA: B2 RNA with C25G, C26G, A27G, G28U, C30U
# DNA 1: CAATCTGAATTCCGGTCTCCC
# DNA 2: TGGTGGCTACGACGGGATT
# B32: GGGGUGU (DNA:RNA)
# RNA: B2 RNA with C25G, C26G, A27G, G29U, C30G
# DNA 1: CAATCTGAATTCCGGTCTCCC
# DNA 2: TGGTGGCTACGACGGGATT
# B33: CCCGGGU (DNA:RNA)
# RNA: B2 RNA with A27C, C30G
# DNA 1: CAATCTGAATTCCGGTCTCCC
# DNA 2: TGGTGGCTACGACGGGATT
# B34: CGGGUGU (DNA:RNA)
# RNA: B2 RNA with C26G, A27G, G29U, C30G
# DNA 1: CAATCTGAATTCCGGTCTCCC
# DNA 2: TGGTGGCTACGACGGGATT
# B35: CGGUGUU (DNA:RNA)
# RNA: B2 RNA with C26G, A27G, G28U, C30U
# DNA 1: CAATCTGAATTCCGGTCTCCC
# DNA 2: TGGTGGCTACGACGGGATT
# Biological target: T1, RBFOX1 RRM (Homo sapiens, UniProt Q9NWB1 109-208)
# T1 sequence: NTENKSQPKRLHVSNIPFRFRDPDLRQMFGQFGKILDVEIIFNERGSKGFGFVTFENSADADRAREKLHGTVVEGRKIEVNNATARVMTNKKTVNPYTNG
# Test: EMSA; HiTS-Eq, 1 nM pool, 10 min; buffer printed only for the single-RNA assays: 10 mM Tris pH 7.5, 150 mM NaCl, 3.4 mM EDTA, 0.001% NP-40, 30 C
# Conditions: tags: His6 N-terminal (pET28a); label: 5' 32P
# Outline: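 Relative association constants, normalised to the cognate motif, were derived by comparing read counts of each RNA species with those of the control reaction. The RNA sequenced was the free fraction, separated by 8% native PAGE after a 10 min equilibration in 50 µL of 1 nM 5′-radiolabelled RNA (7 randomized nucleotides) with increasing concentrations of purified wild-type or mutant RbFox RRM.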
row,Binder,binding signal
1,B1,0.0182 KA relative to UGCAUGU
2,B2,0.00926 KA relative to UGCAUGU
3,B3,0.0164 KA relative to UGCAUGU
4,B4,0.00034 KA relative to UGCAUGU
5,B5,0.00877 KA relative to UGCAUGU
6,B6,0.0145 KA relative to UGCAUGU
7,B7,0.0117 KA relative to UGCAUGU
8,B8,0.00281 KA relative to UGCAUGU
9,B9,0.00944 KA relative to UGCAUGU
10,B10,0.0129 KA relative to UGCAUGU
11,B11,0.0243 KA relative to UGCAUGU
12,B12,0.0452 KA relative to UGCAUGU
13,B13,0.0122 KA relative to UGCAUGU
14,B14,0.0375 KA relative to UGCAUGU
15,B15,0.0219 KA relative to UGCAUGU
16,B16,0.0183 KA relative to UGCAUGU
17,B17,0.0199 KA relative to UGCAUGU
18,B18,0.028 KA relative to UGCAUGU

row,Binder,binding signal
1,B19,0.0474 KA relative to UGCAUGU
2,B20,0.0397 KA relative to UGCAUGU
3,B21,0.0214 KA relative to UGCAUGU
4,B22,0.0129 KA relative to UGCAUGU
5,B23,0.00453 KA relative to UGCAUGU
6,B24,0.0142 KA relative to UGCAUGU
7,B25,0.0142 KA relative to UGCAUGU
8,B26,0.00846 KA relative to UGCAUGU
9,B27,0.0505 KA relative to UGCAUGU
10,B28,0.0265 KA relative to UGCAUGU
11,B29,0.00933 KA relative to UGCAUGU
12,B30,0.0173 KA relative to UGCAUGU
13,B31,0.0233 KA relative to UGCAUGU
14,B32,0.038 KA relative to UGCAUGU
15,B33,0.00573 KA relative to UGCAUGU
16,B34,0.0321 KA relative to UGCAUGU
17,B35,0.0192 KA relative to UGCAUGU
